This note sets out measurements from ChEMBL document CHEMBL4513141, “CO-ADD screening of NIH (USA) - Clinical Collection” (2021).

The term Inhibition denotes the relative decrease from the control value, in per cent.

For one experiment, the system named is Klebsiella pneumoniae. To be noted: Concentration 20 uM; ASSAY_TEST Inhibition of Bacterial Growth; detection method Absorption (OD600); MEDIA CAMHB; plate type 384well; NBS; CORNING #3640; time 18 hr.
Another experiment has as its system Candida albicans. To be noted: 20 µM.
A further experiment deals with Cryptococcus neoformans. The note with it: Concentration 20 uM; ASSAY_TEST Inhibition of Fungal Growth; detection method Resazurin; Absorption (OD600-OD570); plate type 384well; NBS; CORNING #3640. A general note: Alamar Blue is a resazurin reagent that responds to reducing activity.

Entries with a potency or affinity are not part of this list.

For the compound `CCOC(=O)O[C@]1(C(=O)OCCl)CC[C@H]2[C@@H]3CCC4=CC(=O)C=C[C@]4(C)[C@H]3[C@@H](O)C[C@@]21C` [LOTEPREDNOL ETABONATE], the results for the Inhibition in the experiment with Klebsiella pneumoniae, in the experiment on Candida albicans and in the experiment with Cryptococcus neoformans were 0.28%, 4.45% and 0.62%, respectively.
As for `CCN(CC)CCOC(=O)c1ccc(N)cc1.Cl` [PROCAINE HYDROCHLORIDE], the Inhibition was 12% in the experiment on Klebsiella pneumoniae, 3.62% in the experiment with Candida albicans and -2.16% in the experiment with Cryptococcus neoformans.
The like results for `CC1(C)O[C@@H]2[C@@H](CO[C@@]3(COS(N)(=O)=O)OC(C)(C)O[C@@H]23)O1` [TOPIRAMATE] were, in that order, 6.32%, 2.83% and -6.94%.
On to `CCN(CC)CC(=O)Nc1c(C)cccc1C` [LIDOCAINE], for which the Inhibition in the experiment on Klebsiella pneumoniae was 14.92%; with Candida albicans, 1.15%; with Cryptococcus neoformans, -4.85%.
Taken in the same sequence, the figures for `COc1cc(/C=C/c2ccc(O)cc2)cc(OC)c1` [PTEROSTILBENE] were 7.46%, 3.65% and -0.34%.
The like results for `CCC1=C(C)CN(C(=O)NCCc2ccc(S(=O)(=O)NC(=O)N[C@H]3CC[C@H](C)CC3)cc2)C1=O` [GLIMEPIRIDE] were, in that order, 11.97%, 1.98% and -2.89%.
With `CCN1CCC[C@H]1CNC(=O)c1cc(S(N)(=O)=O)ccc1OC` [LEVOSULPIRIDE], the results for the Inhibition in the experiment on Klebsiella pneumoniae, in the experiment with Candida albicans and in the experiment on Cryptococcus neoformans were 18.7%, 2.16% and 2.98%, respectively.
For the compound `CC(=O)OCC(=O)[C@@]1(O)CC[C@H]2[C@@H]3CCC4=CC(=O)CC[C@]4(C)[C@H]3[C@@H](O)C[C@@]21C` [HYDROCORTISONE ACETATE], the Inhibition with Klebsiella pneumoniae is 10.46%; in the experiment on Candida albicans, 1.02%; with Cryptococcus neoformans it was -7.62%.
Turning to `CC(O)CO.N[C@@H](C(=O)N[C@@H]1C(=O)N2C(C(=O)O)=C(CSc3c[nH]nn3)CS[C@H]12)c1ccc(O)cc1`, the Inhibition in the experiment on Klebsiella pneumoniae was 6.28%; in the experiment on Candida albicans, 12.3%; in the experiment with Cryptococcus neoformans it was -40.25%.
Take `Cc1ncc([N+](=O)[O-])n1CCO` [METRONIDAZOLE]: the Inhibition with Klebsiella pneumoniae is 13.91%; with Candida albicans, 1.89%; in the experiment on Cryptococcus neoformans, -8.47%.
For the compound `CCCC(=O)Nc1ccc(OCC(O)CNC(C)C)c(C(C)=O)c1.Cl` (centres undefined) [ACEBUTOLOL HYDROCHLORIDE], the Inhibition in the experiment on Klebsiella pneumoniae is 19.26%; in the experiment on Candida albicans, 1.82%; in the experiment on Cryptococcus neoformans it was -1.83%.
With `CCOC(=O)C1=C(C)NC(C)=C(C(=O)OC)C1c1cccc([N+](=O)[O-])c1` (centres undefined) [NITRENDIPINE], the values for the Inhibition with Klebsiella pneumoniae, with Candida albicans and in the experiment on Cryptococcus neoformans were 3.96%, 3.79% and -6.79%, respectively.
Taken in the same sequence, the figures for `Cl.Clc1ccc2nsnc2c1NC1=NCCN1` [TIZANIDINE HYDROCHLORIDE] were 10.36%, 3.84% and -1.24%.
As for `N[C@@H]1CONC1=O` [CYCLOSERINE], the Inhibition was 12% in the experiment with Klebsiella pneumoniae, 1.72% in the experiment with Candida albicans and -5.65% in the experiment with Cryptococcus neoformans.
Take `CC(N/C(=N\C#N)Nc1ccncc1)C(C)(C)C.O` (centres undefined): the values for the Inhibition with Klebsiella pneumoniae, in the experiment with Candida albicans and with Cryptococcus neoformans were 0.13%, 1.29% and -6.76%, respectively.
With `CN1CCN(CCCN2c3ccccc3Sc3ccc(Cl)cc32)CC1.O=C(O)/C=C\C(=O)O.O=C(O)/C=C\C(=O)O` [PROCHLORPERAZINE MALEATE], the Inhibition was 14.2% in the experiment with Klebsiella pneumoniae, 3.08% with Candida albicans and -1.92% with Cryptococcus neoformans.
`Cc1[nH]c(=O)c(C#N)cc1-c1ccncc1` [MILRINONE]: the Inhibition was 13.45% in the experiment on Klebsiella pneumoniae, 3.54% in the experiment with Candida albicans and -6.55% with Cryptococcus neoformans.
Taken in the same sequence, the figures for `CC(=O)O[C@@]12CO[C@@H]1C[C@H](O)[C@@]1(C)C(=O)[C@H](O)C3=C(C)[C@@H](OC(=O)[C@H](O)[C@@H](NC(=O)OC(C)(C)C)c4ccccc4)C[C@](O)([C@@H](OC(=O)c4ccccc4)[C@H]21)C3(C)C` were 11.64%, 1.38% and -6.01%.
The like results for `COC(=O)Nc1nc2cc(C(=O)c3ccccc3)ccc2[nH]1` [MEBENDAZOLE] were, in that order, 11.43%, 4.65% and 41.35%.
Regarding `Nc1ccc2cn[nH]c2c1`, the figures for the Inhibition with Klebsiella pneumoniae, with Candida albicans and in the experiment with Cryptococcus neoformans were 2.93%, 4.22% and 6.83%, respectively.
In the case of `CCN(CC)CCOC(=O)C1(C2CCCCC2)CCCCC1.Cl` [DICYCLOMINE HYDROCHLORIDE], the values for the Inhibition in the experiment on Klebsiella pneumoniae, in the experiment on Candida albicans and in the experiment on Cryptococcus neoformans were 5.74%, 3.82% and -0.13%, respectively.
In the case of `CN1CC(=O)N2[C@H](c3ccc4c(c3)OCO4)c3[nH]c4ccccc4c3C[C@@H]2C1=O`, the Inhibition with Klebsiella pneumoniae is 2.98%; with Candida albicans, -1.32%; with Cryptococcus neoformans, -3.58%.
The like results for `CC(C)(C)NC(=O)[C@H]1CC[C@H]2[C@@H]3CC[C@H]4NC(=O)C=C[C@]4(C)[C@H]3CC[C@]12C` [FINASTERIDE] were, in that order, -7.24%, 0.68% and -1.89%.
Taken in the same sequence, the figures for `CCN(CC)CCNC(=O)c1ccc(N)cc1.Cl` [PROCAINAMIDE HYDROCHLORIDE] were -3.79%, 0.33% and 3.84%.
In the case of `CN(C)CCOC(c1ccccc1)c1ccccc1.Cl` [DIPHENHYDRAMINE HYDROCHLORIDE], the results for the Inhibition with Klebsiella pneumoniae, with Candida albicans and with Cryptococcus neoformans were 1.03%, 4.49% and 4.12%, respectively.
The like results for `CC(=O)OCC(=O)[C@@]12OC(C)(C)O[C@@H]1C[C@H]1[C@@H]3C[C@H](F)C4=CC(=O)C=C[C@]4(C)[C@@]3(F)[C@@H](O)C[C@@]12C` [FLUOCINONIDE] were, in that order, 13.39%, -0.27% and -0.92%.
For the compound `CC=CC(=O)N(CC)c1ccccc1C`, the Inhibition with Klebsiella pneumoniae was 0.87%; in the experiment with Candida albicans, 0.3%; in the experiment with Cryptococcus neoformans, -7.28%.
The like results for `OCCN1C[C@H](O)[C@@H](O)[C@H](O)[C@H]1CO` [MIGLITOL] were, in that order, 11.67%, 2.16% and 1.09%.
